Source: PubChem BioAssay (National Center for Advancing Translational Sciences (NCATS))
Six1-Eya2 blk: Six1/Eya2 interaction inhibition; Q15475+O00167; AID 651725; activity change, % (concentration not given with the values); AlphaScreen GST-Six1/His-Eya2 binding, biochemical; active compounds read low; 0.56% of 360,000 active; in the data active = activity change below about -65%; inconclusive = mostly about -30% to -63%; note: % is set by controls: 0 for no effect and ±100 for the full control effect
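Compounds are tested against tagged Six1 and Eya2 proteins bridged by glutathione donor and nickel acceptor beads; after a one-hour incubation at 37 °C without light, AlphaScreen emission is recorded.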
BAZ2B block: blocks human BAZ2B. AlphaScreen BAZ2B-H3K14Ac peptide displacement. Potency, µM (highest dose often 114 µM), for inactives: at the highest dose activity change, negative = inhibition, usual class: inhibitors. 4.4% of 360,000 active. AID 504333; note: potency is the fitted concentration of half-maximal effect; % is set by controls: 0 for no effect and ±100 for the full control effect; nearly all actives have a fitted effect of over 60% in size
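In this displacement format the biotinylated H3(5-23) peptide acetylated at Lys14 serves as ligand at 50 nM, with BAZ2B at 50 nM in PBS pH 7.4 containing 0.01% Tween-20. Donor and acceptor beads are 10 ug/mL final.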
HP1b binding inh: HP1-beta chromodomain-methylated histone interaction inhibition | P83916 | AlphaScreen HP1-beta / biotin-H3K9me3 peptide binding | Potency, µM (doses to about 114 µM), for inactives: at the top dose activity change, negative = inhibition, usual class: inhibitors | 0.56% of 390,000 active | AID 540317; note: potency is the fitted concentration of half-maximal effect; nearly all actives have a fitted effect of over 70% in size
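Compound inhibition of the preformed complex between 50 nM HP1-beta and 50 nM biotinylated H3K9me3 peptide was read by AlphaScreen. Buffer was PBS pH 7.4 with 0.01% Tween-20. Incubations ran 30 min at room temperature, with 10 ug/mL donor/acceptor beads.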
JMJD2A Tudor inh: inhibitors of human JMJD2A Tudor domain | O75164 | AlphaScreen JMJD2A-Tudor / H3K4me3 peptide binding | Potency, µM (titrated, usually from 114 µM), without a hit: top-dose activity change, negative = inhibition, hits mostly inhibitors | 4.4% of 390,000 active | AID 504339; note: potency is the fitted concentration of half-maximal effect; % is set by controls: 0 for no effect and ±100 for the full control effect; nearly all actives have a fitted effect of over 50% in size
G9a inh: inhibitors of human histone lysine methyltransferase G9a. Q96KQ7. G9a H3K9 monomethylation, AlphaScreen, 2 h. Potency, µM (top dose mostly 102 µM), for the others: top-dose activity, negative = inhibition, most hits filed as inhibitors. 8.8% of 350,000 active. AID 504332; note: potency is the fitted concentration of half-maximal effect; % is set by controls: 0 for no effect and ±100 for the full control effect; nearly all actives have a fitted effect of over 75% in size
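Methyltransferase reactions run at room temperature for 2 h (20 nM enzyme, 500 nM biotin-H3K9 peptide, 20 uM SAM) after a 15 min compound preincubation; product detected by AlphaScreen beads and anti-H3K9me1 antibody.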
CtBP-E1A inh: CtBP/E1A binding inhibition. activity change, % (no concentration beside the values). 0.49% of 340,000 active. AlphaScreen GST-E1A/His-CtBP binding, 1536-well; active compounds read low; in the data active = activity change below about -65%; inconclusive = mostly about -30% to -63%; note: % is set by controls: 0 for no effect and ±100 for the full control effect
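GST-E1A and His-tagged CtBP (125 nM each as 5X stock) were preincubated with pin-transferred compound for 2 h at 37 °C in the dark, then glutathione donor and nickel acceptor beads were added for 1 h before AlphaScreen reading.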
Numbers without * were called inactive; ? = inconclusive; / = no result shown; [ ] = another dose, or the depositor's remark. Rows were chosen to be rich in hits. Some 10% of all compounds tested hit in one or more screens of this group. Unless noted, calls come from the whole dose curve; as a rule, active = well fitted inhibition curve with a large enough effect; inconclusive = small, poorly fitted or top-dose-only effect; inactive = no such curve, though single readings can be large or run the other way.

SMILES | Six1-Eya2 blk | BAZ2B block | HP1b binding inh | JMJD2A Tudor inh | G9a inh | CtBP-E1A inh
COc1ccc(N2CCN(c3nc(Cl)nc(N4CCOCC4)n3)CC2)cc1 | 1.3 | -6.8% | -25.8% | ? | 7.94µM* | -2.9
CN1CCN(c2ncnc3ccc(-c4ccoc4)cc23)CC1 | / | / | / | / | 2.7%[0.501 µM] | /
CCN1C(=NCCOC)N[C@@H](CCc2ccccc2)[C@H](C(=O)OC)[C@H]1C | 8.1 | 3.7% | 15.3% | 39.8µM* | 1.9%[12.7 µM] | 4.9
O=C(Cc1ccc(S(=O)(=O)N2CCOCC2)s1)Nc1ccccc1N1CCOCC1 | 1.9 | / | 9.0% | -17.3% | 44.7µM* | -1.5
O=[N+]([O-])c1ccc(C=NNc2ccccc2)cc1 | ? | / | ? | 25.1µM* | / | ?
CC(C)OCCCNC1=C(Cl)C(=O)c2ccccc2C1=O | -17.8 | 10µM* | 35.5µM* | 39.8µM* | / | -22.9
O=C1CCC[C@@H]2C=C[C@H](c3ccc(Br)cc3)[C@H]3CCN1[C@@H]32 | 3.3 | / | / | / | / | -2.5
Cc1ccc(C2C(C#N)=C(N)SC(N)=C2C#N)o1 | / | / | / | / | 1.58µM* | /
COc1ccccc1NC(=O)N1CCN(Cc2ccc3c(c2)OCO3)CC1 | -0.6 | 50.1µM* | ? | 3.98µM* | / | -1.9
COc1ccc(C(C#N)N2CCC(c3ccccc3)=N2)cc1 (stereo not given) | 1.7 | 2.3% | 59.3% | 3.5% | 35.5µM* | 1.6
Cc1nn2c(=O)cc(COC(=O)c3cccc(NC(=O)c4ccc(C(C)(C)C)cc4)c3)nc2s1 | / | -2.5% | 7.8% | -19.9% | 7.2%[59 µM] | /
Cn1cccc1/C=C1\SC(=Nc2cccc(O)c2)NC1=O | -26.1 | 25.1µM* | ? | ? | / | 1.6
Cc1ccc(C)c(N2CCN(S(=O)(=O)c3ccc4[nH]c5c(c4c3)CCCC5)CC2)c1 | / | -34.9% | 16.9% | -36.0% | ? | /
COc1ccc(OCC(=O)Nc2c(C(=O)N3CCN(c4ccccc4)CC3)oc3ccccc23)cc1 | / | -15.2%[57.1 µM] | 9.8% | -22.7% | -32.3%[59 µM] | /
O=C(Nc1ccc(Br)cc1)C1CCN(S(=O)(=O)c2cccc3nsnc23)CC1 | / | / | 21.4% | -14.0% | -2.9%[59 µM] | /
NC(=O)C1(S(=O)(=O)c2ccccc2)CCCCC1 | 3.3 | -2.7% | 21.2% | 0.0% | -5.1%[59 µM] | 0.6
COc1ccccc1/C(O)=C(\C#N)c1nc2ccccc2[nH]1 | -1.2 | -28.0% | 27.4% | -2.3%[11.4 µM] | 3.6% | /
CCOC(=O)c1sc2ncn(CC(=O)Nc3ccc(C)cc3C)c(=O)c2c1C | / | 2.4% | 29.7% | 1.0% | 4.9%[59 µM] | /
CCOC(=O)CSc1nc2sc3c(c2c(=O)[nH]1)CC(C)(CC)OC3 (stereo not given) | -0.2 | 3.9% | 23.0% | -7.4% | 31.6µM* | 7.5
CC(=O)c1csc(-c2cccc(-c3nc4ccc(Cl)cn4c3NC3CCCCC3)c2)c1 | 0.5 | 56.2µM* | -6.6% | ? | 2.4%[2.33 µM] | -3.9
O=C1/C(=C/c2ccc(N3CCOCC3)o2)SC(=Nc2ccccc2)N1CCc1c[nH]c2ccccc12 | ? | ? | -38.3% | ? | ? | -16.4
COc1ccc(N=C2S/C(=C\c3ccc(OC(C)C(=O)O)c(OC)c3)C(=O)N2CCc2c[nH]c3ccccc23)cc1 (stereo not given) | -24.4 | 22.4µM* | ? | 39.8µM* | 35.5µM* | -10.1
N#Cc1nc(-c2cccs2)oc1NCCN1CCOCC1 | -18.4 | -1.6% | 0.2% | ? | -9.3% | -2.1
Cc1ccc(C)c(S(=O)(=O)/N=C2\C=C(NS(=O)(=O)c3ccccc3)C(=O)c3ccccc32)c1 | -6.3 | 10µM* | ? | 22.4µM* | 14.1µM* | -18.8
Fc1ccc(CN2CCSCC2)cc1Br | -7.2 | 50.1µM* | ? | 3.16µM* | 8.91µM* | -12.0
O=C(/C=C1\NC2(CCCC2)Cc2ccccc21)N1CCOCC1 | -2.3 | ? | -16.8% | 50.1µM* | 31.6µM* | -7.5
O=C(COC(=O)C1CC(=O)N(Cc2ccco2)C1)c1ccc(OC(=O)c2ccco2)cc1 (stereo not given) | ? | 25.1µM* | ? | 35.5µM* | 8.91µM* | 0.3
